Measured values from PubChem BioAssay.
A number with no mark means an inactive call. For some of these results: Entries with a potency or affinity are not part of this list. The source made the active and inactive calls. Unless noted, how the calls were made is not given here.

Experiments:
[1] = antimalarial activity against Dd2 strain (AID 2302;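 active means growth inhibition above 50% at the single 2 µM test dose, taken to imply half-maximal potency below 2 µM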;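 further: 0% = DMSO untreated growth and 100% = chloroquine plus artemisinin killed control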); details: P. falciparum Dd2 in RBCs, LDH growth readout, 72 h; at 2 µM; stronger effect = higher value
[2] = human hepatoma cell viability loss – ATP luminescence, cytotoxicity control for P. falciparum antimalarial project, primary screen (AID 2303;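 active means inhibition above 50%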;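 further: 0% = DMSO wells and 100% = digitonin-killed cells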); details: HepG2 viability, 24-48 h, at 10 µM, stronger effect = higher value
[3] = biological target: L-lactate dehydrogenase (Plasmodium falciparum (isolate CDC / Honduras)) (UniProt Q27743); test: PfLDH activity inhibition – cell lysate, 3D7 strain, counter-screen for P. falciparum growth inhibition project (AID 2304);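 further: 0% = vehicle and 100% = reference inhibitor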; details: P. falciparum 3D7 crude extract, LDH APAD/NBT absorbance; at 2 µM; stronger effect = higher value
[4] = inhibition of 3D7 malaria parasite growth – strain 3D7 (AID 2306);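 further: 0% = DMSO wells and 100% = chloroquine plus artemisinin control wells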; details: P. falciparum 3D7 erythrocytic growth, LDH absorbance, 72 h; at 2 µM; stronger effect = higher value
[5] = biological target: Calcium-dependent protein kinase 1 (Plasmodium falciparum (isolate 3D7)) (UniProt P62344); test: PfCDPK1 kinase inhibitors, biochemical, TCAMS library (AID 1159585; cut-off not given, nearly all actives have IC50 up to about 0.98 µM;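 further: inhibitors leave more ATP so luminescence rises with inhibition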); details: recombinant PfCDPK1, Kinase-Glo ATP depletion luminescence
[6] = biological target: Plasmodium falciparum protein kinase 6 (PK6, PF3D7_1337100) (UniProt Q8IDW1); test: PfPK6 kinase inhibitors, biochemical, TCAMS library (AID 1159586); details: recombinant PfPK6, Kinase-Glo ATP depletion luminescence
[7] = biological target: Protein kinase 7 (PK7), Plasmodium falciparum 3D7 (PF3D7_0213400) (UniProt Q7YTF7); test: inhibition of Plasmodium PK7 catalytic activity – biochemical, TCAMS antimalarial set, Kinase-Glo luminescence (AID 1159587); details: recombinant PfPK7, Kinase-Glo ATP depletion luminescence
[8] = biological target: Calcium-dependent protein kinase 4 (Plasmodium falciparum (isolate 3D7)) (UniProt Q8IBS5); test: PfCDPK4 kinase inhibitors, biochemical, TCAMS library (AID 1159588; cut-off not given, nearly all actives have IC50 up to about 0.91 µM); details: recombinant PfCDPK4, Kinase-Glo ATP depletion luminescence
Sequence of Calcium-dependent protein kinase 4 (Plasmodium falciparum (isolate 3D7)) (Q8IBS5 whole entry, looked up): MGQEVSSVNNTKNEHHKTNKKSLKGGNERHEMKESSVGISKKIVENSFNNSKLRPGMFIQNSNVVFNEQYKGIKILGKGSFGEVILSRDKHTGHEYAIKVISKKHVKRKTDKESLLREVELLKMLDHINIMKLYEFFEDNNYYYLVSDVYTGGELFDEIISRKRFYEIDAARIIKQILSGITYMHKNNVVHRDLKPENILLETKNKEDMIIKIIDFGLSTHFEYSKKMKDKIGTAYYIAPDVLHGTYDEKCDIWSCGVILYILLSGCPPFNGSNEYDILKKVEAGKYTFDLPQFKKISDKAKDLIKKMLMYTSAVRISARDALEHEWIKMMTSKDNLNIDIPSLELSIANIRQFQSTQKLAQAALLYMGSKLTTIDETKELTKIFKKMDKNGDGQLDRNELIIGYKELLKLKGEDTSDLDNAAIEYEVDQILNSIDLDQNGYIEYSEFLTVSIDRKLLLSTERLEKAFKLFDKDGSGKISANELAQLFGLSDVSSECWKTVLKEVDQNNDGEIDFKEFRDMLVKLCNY

Sequence of Plasmodium falciparum protein kinase 6 (PK6, PF3D7_1337100) (Q8IDW1 1-305): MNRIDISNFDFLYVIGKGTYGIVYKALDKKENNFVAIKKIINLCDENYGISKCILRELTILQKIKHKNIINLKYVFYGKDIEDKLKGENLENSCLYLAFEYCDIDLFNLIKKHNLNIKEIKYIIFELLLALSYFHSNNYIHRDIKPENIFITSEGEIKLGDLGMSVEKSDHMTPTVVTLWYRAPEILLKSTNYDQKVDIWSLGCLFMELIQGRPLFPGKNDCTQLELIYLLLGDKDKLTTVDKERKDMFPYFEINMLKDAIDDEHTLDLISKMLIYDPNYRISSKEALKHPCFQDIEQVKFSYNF
Sequence of L-lactate dehydrogenase (Plasmodium falciparum (isolate CDC / Honduras)) (Q27743 whole entry, looked up): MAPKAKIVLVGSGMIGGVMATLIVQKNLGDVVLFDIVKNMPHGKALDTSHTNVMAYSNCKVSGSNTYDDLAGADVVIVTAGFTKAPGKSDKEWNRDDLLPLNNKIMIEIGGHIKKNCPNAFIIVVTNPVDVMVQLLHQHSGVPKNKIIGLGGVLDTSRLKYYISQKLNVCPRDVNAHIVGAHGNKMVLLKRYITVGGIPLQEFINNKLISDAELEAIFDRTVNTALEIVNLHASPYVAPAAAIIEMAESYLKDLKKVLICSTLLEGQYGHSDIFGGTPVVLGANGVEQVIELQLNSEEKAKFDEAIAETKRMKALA
Sequence of Calcium-dependent protein kinase 1 (Plasmodium falciparum (isolate 3D7)) (P62344 whole entry, looked up): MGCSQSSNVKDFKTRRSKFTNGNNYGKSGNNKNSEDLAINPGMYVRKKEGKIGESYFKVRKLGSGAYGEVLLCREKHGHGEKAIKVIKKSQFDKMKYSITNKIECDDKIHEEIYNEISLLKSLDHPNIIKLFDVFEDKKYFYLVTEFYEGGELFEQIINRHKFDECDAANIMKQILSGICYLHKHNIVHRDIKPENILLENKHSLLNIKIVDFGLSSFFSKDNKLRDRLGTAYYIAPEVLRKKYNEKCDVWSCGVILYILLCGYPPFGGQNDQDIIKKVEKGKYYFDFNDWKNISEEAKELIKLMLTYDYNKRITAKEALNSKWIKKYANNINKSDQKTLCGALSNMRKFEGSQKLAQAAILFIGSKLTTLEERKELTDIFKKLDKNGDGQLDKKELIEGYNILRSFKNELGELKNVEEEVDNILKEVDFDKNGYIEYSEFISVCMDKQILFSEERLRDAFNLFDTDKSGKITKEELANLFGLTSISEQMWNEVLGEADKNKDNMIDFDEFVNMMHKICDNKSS
Sequence of Protein kinase 7 (PK7), Plasmodium falciparum 3D7 (PF3D7_0213400) (Q7YTF7 1-343): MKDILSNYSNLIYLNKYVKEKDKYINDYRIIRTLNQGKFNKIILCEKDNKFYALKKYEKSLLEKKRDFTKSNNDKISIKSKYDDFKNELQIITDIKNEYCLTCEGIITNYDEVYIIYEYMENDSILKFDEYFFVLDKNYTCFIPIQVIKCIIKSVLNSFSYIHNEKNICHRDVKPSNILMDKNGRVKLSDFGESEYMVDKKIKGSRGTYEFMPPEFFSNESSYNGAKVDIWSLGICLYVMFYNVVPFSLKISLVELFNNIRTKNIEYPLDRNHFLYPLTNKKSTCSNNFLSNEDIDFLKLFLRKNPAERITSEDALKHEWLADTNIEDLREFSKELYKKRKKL

Row | Compound | growth inhibition [1] | inhibition [2] | inhibition [3] [%] | growth inhibition [4] | outcome [5] | outcome [6] | outcome [7] | outcome [8]
1 | O=C(Nc1ccc(OC2CCN(Cc3ccc(F)cc3)C2)c(Cl)c1)c1cccs1 (stereo not given) | 97% (active) | 21% | 2 | 98% (active) | inactive | inactive | inactive | inactive
2 | COc1ccc(CCNC(=O)c2cc3c(=O)n4cccc(C)c4nc3n(C)c2=N)cc1 | 99% (active) | 22% | 4 | 99% (active) | inactive | inactive | inactive | inactive
3 | O=[N+]([O-])c1cccc(C=NNc2ccnc3cc(F)ccc23)c1 | 100% (active) | 4% | -1 | 100% (active) | inactive | inactive | inactive | inactive
4 | Fc1ccc(Nc2ccnc3cc(-c4cccc(CN5CCCCC5)c4)ccc23)c(Cl)c1 | 58% (active) | 3% | -1 | 91% (active) | inactive | inactive | inactive | inactive
5 | O=C(Nc1cccc(-c2nn3ncccc3c2-c2ccnc(Nc3cccnc3)n2)c1)c1c(F)cccc1F | 70% (active) | 5% | -2 | 96% (active) | inactive | inactive | inactive | inactive
6 | CCCN(CC1CC1)c1ncc(-c2cccc(CNCCC3CCCN3C)c2)cn1 (stereo not given) | 43% | 77% (active) | 7 | 98% (active) | inactive | inactive | inactive | inactive
7 | O=C(Cc1cnc[nH]1)Nc1cccc(-c2ccc(-c3nc4ccc(C(F)(F)F)cc4[nH]3)cc2)c1 | 99% (active) | 10% | -1 | 102% (active) | inactive | inactive | inactive | inactive
8 | c1cc(CN2CCC(CCN3CCCCC3)CC2)cc(-c2cccc(-c3nc4ccccc4[nH]3)c2)c1 | 101% (active) | 95% (active) | -3 | 100% (active) | inactive | inactive | inactive | inactive
9 | CS(=O)(=O)NCCCNCc1cccc(-c2ccc(-c3nc4ccc(C(F)(F)F)cc4[nH]3)cc2)c1 | 85% (active) | 17% | -4 | 100% (active) | inactive | inactive | inactive | inactive
10 | COc1ccc2c(NN=Cc3ccccn3)ccnc2c1 | 96% (active) | 14% | -2 | 102% (active) | inactive | inactive | inactive | inactive
11 | Cc1cc(N[C@@H](Cc2ccccc2)C(=O)NCCOc2ccccc2)nc(NCCc2ccc(F)cc2)n1 | 86% (active) | 5% | 1 | 99% (active) | inactive | inactive | inactive | inactive
12 | COc1c(CCNCCCCNCCc2cc(Cl)c3ccccc3c2OC)cc(Cl)c2ccccc12 | 100% (active) | 99% (active) | -7 | 99% (active) | inactive | inactive | inactive | inactive
13 | CCC(=O)N[C@@H]1CN[C@@H](C#Cc2cc3c(Nc4ccc(OCc5cccc(F)c5)c(Cl)c4)ncnc3s2)C1 | -5% | 46% | -3 | 82% (active) | inactive | inactive | inactive | inactive
14 | CN1CCN(Cc2ccc(-c3cc4c(Nc5ccc(OCc6cccc(F)c6)c(Cl)c5)ncnc4s3)[nH]2)CC1 | 99% (active) | 23% | 2 | 101% (active) | inactive | inactive | inactive | inactive
15 | CC(C)c1ccc(-c2nc3ncc(Cl)cc3[nH]2)cc1 | 77% (active) | 3% | -2 | 87% (active) | inactive | inactive | inactive | inactive
16 | CCNc1cc(C(=O)N[C@@H](Cc2ccccc2)[C@H](O)CNCCc2cccc(C(F)(F)F)c2)cc(N2CCCC2=O)c1 | 93% (active) | 7% | 1 | 96% (active) | inactive | inactive | inactive | inactive
17 | N#CC1(CCCNCCc2ccc(O)cc2)CCCc2c(O)cccc21 (stereo not given) | 3% | -2% | -5 | 95% (active) | inactive | inactive | inactive | inactive
18 | COc1cc2cc(-c3nc4ccccc4[nH]3)c(N)nc2cc1OC | 100% (active) | 91% (active) | 1 | 100% (active) | inactive | inactive | inactive | inactive

Row | Compound | growth inhibition [1] | inhibition [2] | inhibition [3] [%] | growth inhibition [4] | outcome [5] | outcome [6] | outcome [7] | outcome [8]
19 | O=C(Cc1ccc(Cl)cc1)Nc1cc(Cl)ccc1Cn1cnc(N2CCNCC2)cc1=O | 2% | 9% | -4 | 97% (active) | inactive | inactive | inactive | inactive
20 | COc1cc(Nc2nc(N)c3cc(OC)c(OC)cc3n2)cc(OC)c1 | 102% (active) | 7% | 4 | 101% (active) | inactive | inactive | inactive | inactive
21 | Cc1ccc(NC(=O)c2cn(-c3ccccc3)nc2-c2ccc(F)cc2)cc1[N+](=O)[O-] | 38% | 6% | 8 | 92% (active) | inactive | inactive | inactive | inactive
22 | O=C(Nc1ccon1)c1cc(-c2cccnc2)nc2ccc(Br)cc12 | 77% (active) | 7% | -3 | 99% (active) | inactive | inactive | inactive | inactive
23 | Nc1nc2c(ncn2OC[C@H]2COP(=O)(O)CO2)c(=O)[nH]1 | 32% | 1% | -2 | 92% (active) | inactive | inactive | inactive | inactive
24 | CCC[C@@H]([C@@H](CC(C)C)C(=O)N[C@@H](CCCNc1nccc(C(F)(F)F)n1)C(=O)Nc1nccs1)N(O)C=O | 98% (active) | -4% | 8 | 99% (active) | inactive | inactive | inactive | inactive
25 | O=C(Nc1cc(C(F)(F)F)ccc1N1CCOCC1)C(Cl)(Cl)Cl | 100% (active) | -5% | 5 | 100% (active) | inactive | inactive | inactive | inactive
26 | Cc1cc(N2CCC(NS(=O)(=O)c3ccc(F)cc3)CC2)nc(Nc2cccc(C#N)c2)n1 | 65% (active) | 20% | -4 | 97% (active) | inactive | inactive | inactive | inactive
27 | O=C(c1cnn(-c2ccccc2)c1C(F)(F)F)N1CCN(c2ccnc3cc(Cl)ccc23)CC1 | 94% (active) | 34% | 6 | 89% (active) | inactive | inactive | inactive | inactive
28 | CCCN1CCN(Cc2ccc(-c3ccc(-c4nc5ccccc5[nH]4)s3)cc2)CC1 | 93% (active) | 29% | 5 | 103% (active) | inactive | inactive | inactive | inactive
29 | CCC(C)NC(=O)CN1CN(c2ccccc2)C2(CCN(C(=O)c3ccc(-c4ccccc4)cc3)CC2)C1=O (stereo not given) | 100% (active) | -1% | -2 | 100% (active) | inactive | inactive | inactive | inactive
30 | NCC1CCCN1Cc1ccc(-c2ccc(-c3nc4ccccc4[nH]3)s2)cc1 (stereo not given) | 97% (active) | 17% | -6 | 98% (active) | inactive | inactive | inactive | inactive
31 | COC(=O)c1cccc(CNCc2ccc(-c3ccc(-c4nc5ccc(C(F)(F)F)cc5[nH]4)cc3)cc2)c1 | 98% (active) | 22% | 0 | 101% (active) | inactive | inactive | inactive | inactive
32 | OCCNc1nc(Nc2cccc(O)c2)nc2ccccc12 | 55% (active) | 3% | 3 | 96% (active) | inactive | inactive | inactive | inactive
33 | Cc1[nH]c2ccc(-c3ccc(OC(F)(F)F)cc3)cc2c(=O)c1C#N | 97% (active) | -5% | -9 | 98% (active) | inactive | inactive | inactive | inactive
34 | CC(C)S(=O)(=O)N1CCN(Cc2ccc3c(c2)nc(NC(=O)c2ccsc2)n3C[C@H](O)c2ccccc2)CC1 | 72% (active) | 56% (active) | 0 | 91% (active) | inactive | inactive | inactive | inactive
35 | COc1ccc2nccc(N3CCC(SCCNS(=O)(=O)c4ccc5c(c4)OCCO5)C3)c2n1 (stereo not given) | 87% (active) | 36% | 5 | 94% (active) | inactive | inactive | inactive | inactive
